# Screening data deposited in PubChem by several laboratories.
# GLD-1 TGE inh: GLD-1/TGE RNA complex disruptors, primary screen, biochemical, fluorescence polarization; Female germline-specific tumor suppressor gld-1 (Caenorhabditis elegans), Q17339; purified GLD-1 + fluorescein TGE RNA; inhibition, % at 5.96 µM; 0.44% of 320,000 active;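 active = percent inhibition above a per-plate cutoff, the plate mean of test compounds plus 3 SD, cut at about 30% in these data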;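 also: 0% = DMSO wells with GLD-1 and probe and 100% = wells lacking GLD-1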
# MCL1-BIM inh: inhibitors of MCL1 binding to BIM-BH3, primary screen, biochemical, fluorescence polarization; Induced myeloid leukemia cell differentiation protein Mcl-1 (Homo sapiens), Q07820; GST-MCL1 / FITC-Bim-BH3 fluorescence polarization; inhibition, % at 10.9 µM; 0.68% of 320,000 active; AID 2057, 2009;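 active = inhibition above the mean inhibition of all tested compounds plus 3 SD, set per campaign, cut at about 40% in these data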;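 also: 0% = DMSO wells and 100% = unlabeled Bim-BH3 peptide control; higher means more loss of mP so more displacement of Bim peptide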
# Target sequence (Q07820 whole entry, looked up): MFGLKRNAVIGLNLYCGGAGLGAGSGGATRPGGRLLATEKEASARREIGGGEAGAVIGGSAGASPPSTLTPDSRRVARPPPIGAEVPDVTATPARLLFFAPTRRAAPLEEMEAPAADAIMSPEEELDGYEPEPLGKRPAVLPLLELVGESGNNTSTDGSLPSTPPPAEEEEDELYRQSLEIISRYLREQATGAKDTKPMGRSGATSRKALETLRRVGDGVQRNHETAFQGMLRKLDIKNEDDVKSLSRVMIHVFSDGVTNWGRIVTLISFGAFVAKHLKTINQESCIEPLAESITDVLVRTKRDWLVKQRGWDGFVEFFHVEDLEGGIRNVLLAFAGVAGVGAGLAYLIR
# Mcl1 Bid PPI: Mcl-1/Bid binding inhibitors, primary screen, biochemical, TR-FRET, 1536-well; Induced myeloid leukemia cell differentiation protein Mcl-1 (Homo sapiens), Q07820; TR-FRET Mcl-1/Bid-Dy647 peptide binding; inhibition, % at 21.7 µM; 0.97% of 220,000 active;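 active = compounds that cut the binding signal by more than half at the single screening dose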;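 also: His-tagged Mcl-1 with europium anti-His antibody binding Bid BH3 peptide; 0% = Mcl-1 plus peptide wells and 100% = peptide-only wells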
# Bcl-xL primary: inhibitors of human Bcl-xL, primary screen, biochemical, fluorescence polarization, HTS. GST-Bcl-xL / FITC-Bim BH3 peptide fluorescence polarization. inhibition, % at 10.9 µM. 0.7% of 320,000 active;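 active = inhibition above the mean of all tested compounds plus 3 SD, cutoff set per campaign, cut at about 30% in these data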;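 also: 0% = DMSO wells and 100% = unlabeled Bim-BH3 peptide competitor; inhibitors lower millipolarization by displacing the labeled peptide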
# Target sequence (Q07817 whole entry, looked up): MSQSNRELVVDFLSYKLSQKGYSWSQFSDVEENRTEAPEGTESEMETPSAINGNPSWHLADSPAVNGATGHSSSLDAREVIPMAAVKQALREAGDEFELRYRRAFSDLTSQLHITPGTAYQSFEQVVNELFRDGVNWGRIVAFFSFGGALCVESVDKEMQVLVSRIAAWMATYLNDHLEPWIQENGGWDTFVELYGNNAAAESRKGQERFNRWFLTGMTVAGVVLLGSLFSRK
# Mcl1 Noxa PPI: Mcl-1/Noxa binding inhibitors, primary screen, biochemical, TR-FRET, 1536-well. Induced myeloid leukemia cell differentiation protein Mcl-1 (Homo sapiens), Q07820. TR-FRET Mcl-1/Noxa peptide binding, 2 h. inhibition, % at 21.7 µM. 1.5% of 220,000 active. AID 1022, 2008;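 active = compounds that cut the protein-peptide binding signal by more than 50% relative to plate controls in a single-dose test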;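 also: His-tagged Mcl-1 with rhodamine Noxa BH3 peptide and terbium anti-His antibody; 0% = Mcl-1 plus Noxa peptide wells and 100% = peptide-only wells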
# Mcl-1 Bim block: inhibitors of Bim peptide binding to Mcl-1, primary screen, biochemical, bead-based flow cytometry, multiplex | Bim peptide-Mcl-1 binding | inhibition, % at 10 µM | 0.1% of 190,000 active; in the data active = inhibition above about 40%;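 also: 0% = no compound tracer wells and 100% = peptide blocker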
# * marks the source's active call; other numbers are inactive results; . = not tested or not shown. In the library only some 2.3% were active in any assay of this set; here they are far more common.
SMILES,GLD-1 TGE inh,MCL1-BIM inh,Mcl1 Bid PPI,Bcl-xL primary,Mcl1 Noxa PPI,Mcl-1 Bim block
Cc1ccccc1C(=O)Nc1ccc2c(C#N)c3nc4ccccc4nc3n2c1,13,37,84*,42*,70*,4
COc1ccc(/C=C/C=C2\NC(=S)NC2=O)cc1,-17,-12,-41,-7,7,14
COc1ccc(C(=O)NC(CO)c2nnc(SCc3ccc(Cl)c(Cl)c3)n2C)cc1 (stereo unspecified),1,3,-3,4,0,41*
O=C1N=c2ccccc2=C1c1c(O)n(-c2cccc(F)c2)[nH]c1=O,0,23,73*,15,102*,-10
c1ccc2c(-c3nc4ncccc4o3)cccc2c1,3,8,-19,2,0,0
CC1CCc2nc3ccc(S(=O)(=O)N4CCC(C(=O)O)CC4)cc3c(C(=O)O)c2C1 (stereo unspecified),9,13,.,10,.,.
COc1ccc(C)cc1Nc1n[n+](C)c(-c2c3ccccc3cc3ccccc23)s1,13,28,.,32*,.,.
O=C1/C(=C/C=C/c2ccccc2)Oc2c1ccc(O)c2CN1CCN(CCO)CC1,8,22,-23,20,-23,.
Cc1cc(C)c(S(=O)(=O)NCc2cn3c(C)csc3n2)cc1C,-1,3,3,6,76*,0
Nc1cccc2[nH]c(C(F)(F)F)nc12,-1,2,18,6,52*,-28
Cc1cccc(N=C2NC(=O)/C(=C/c3cccn3C)S2)c1C,-30,-32,-105,-24,30,.
CCN(CC)S(=O)(=O)c1cc([N+](=O)[O-])ccc1N=Nc1c(O)[nH]c2ccccc12,4,-5,51*,-1,7,-1
COc1ccc(-n2cccc2/C=C2/NC(=O)N(c3cccc(Cl)c3)C2=O)cc1,3,-26,-40,-10,33,-5
O=C(Nc1ccccc1)c1ccsc1,1,5,-4,6,5,-5
CCCOc1ccc(C(=O)Nc2ccc(N(C)C)cc2)cc1,-4,7,-27,-5,81*,4
NC(=O)C1=C[C@@H](C2CCCCC2)C[C@@H](OCCCCO)O1,6,1,-5,2,-26,0
O=C(NCc1cccnc1)c1ccc(S(=O)(=O)N2CCCCC2)cc1,2,1,9,3,24,0
Cc1ccc2cc3c(N)c(C(=O)Nc4c(C)[nH]c(=O)[nH]c4=O)sc3nc2c1,-5,3,-32,13,66*,-2
O=C(CSc1nc2ccccc2o1)N/N=C/c1ccc(O)c(O)c1,8,21,-132,4,37,.
C=CCN1C(=O)/C(=C2/Sc3ccccc3N2CC)SC1=S,-3,4,.,11,.,.
COc1ccc(-c2csc(NC(=O)CSc3nc(C)nc4sc(C(=O)O)c(C)c34)n2)cc1,-5,8,36,15,99*,.
COC(=O)CCC(=O)OC1(C)C(=O)C2=CN(C3CCCC3)C(c3ccc(OC)cc3)=CC2=C(Br)C1=O (stereo unspecified),22,29,-73,34*,17,.
O=C(Nc1nc2ccccc2s1)c1cc(-c2ccco2)nc2ccccc12,-7,16,63*,9,59*,-3
Cc1cc(C(=O)O)c(C)n1-c1ccccc1,6,1,-12,0,-7,-2
CCOC(=O)CC(=O)CSC1=C(C#N)C(c2ccccc2OC)CC(=O)N1 (stereo unspecified),2,-9,0,31*,11,-2
SMILES,GLD-1 TGE inh,MCL1-BIM inh,Mcl1 Bid PPI,Bcl-xL primary,Mcl1 Noxa PPI,Mcl-1 Bim block
Cc1ccc(-c2nn(-c3ccccc3)cc2C(N)=O)o1,-11,-14,-21,-6,51*,0
O=c1[nH]c(-c2ccc(F)cc2)nc2c1sc(=S)n2-c1ccccc1,-27,7,-6,8,48,-4
O=C(Cc1cccc2ccccc12)N/N=C/c1ccc(Sc2cccc3cccnc23)o1,-2,2,7,-2,0,0
O=C1c2ccccc2C(=O)N1COc1ccc(S(=O)(=O)N2CCOCC2)cc1[N+](=O)[O-],2,7,.,5,.,.
COc1ccc(NC(=O)c2ccco2)cc1NC(=O)c1ccco1,6,3,0,10,-23,41*
Cc1cc(OCc2cc(C(=O)N(Cc3nccn3C)C(C)C)no2)cc(C)c1Cl,2,3,.,5,.,.
O=C1OC(/C(=C\NCc2ccccc2)[N+](=O)[O-])c2ccccc21 (stereo unspecified),5,-5,-21,-1,5,0
COc1cc(NC(=O)c2ccccc2)c(OC)cc1NC(C)=O,-2,0,-53,6,12,-2
CN1CCN(c2ccc(NC(=O)COc3ccccc3Cl)cc2)CC1,-4,-9,63*,-1,9,0
CCN1CCN(Cc2c(O)ccc3c2O/C(=C\C=C\c2ccccc2)C3=O)CC1,2,16,-26,25,24,-1
Cc1cccn2c(=O)c3cc(C(=O)N(C)C)n(C)c3nc12,10,30,-26,32*,9,0
Cc1ccc(-n2[nH]c(C)c(C=Nc3ccc(S(=O)(=O)Nc4nccs4)cc3)c2=O)cc1C,-9,-4,35,9,61*,-3
CCn1c(O)c(C2=c3ccccc3=NC2=O)c2cc(Br)ccc21,-9,-1,1,2,22,0
COc1cc(OC)c(NC(=O)Cc2cccs2)cc1Cl,-1,1,.,0,.,.
COc1ccc(NC(=O)N(C)C[C@H]2Oc3ccc(NC(=O)CCN4CCOCC4)cc3C(=O)N([C@H](C)CO)C[C@@H]2C)cc1,-1,.,.,.,.,.
O=C(CSc1nc2scc(-c3ccco3)c2c(=O)n1-c1ccccc1)NCC1CCCO1 (stereo unspecified),-7,3,3,6,56*,-1
CCOC(=O)C1(Cc2cccc(OC)c2)CCN(Cc2cccc(OCC)c2O)CC1,2,2,-33,4,-2,1
COc1cc(/C=N/NC(=O)c2ccncc2)ccc1OC(=O)c1cccc(Br)c1,-5,3,.,0,.,.
O=C(O)CC(SCc1ccc(C(=O)O)o1)C(=O)O (stereo unspecified),6,3,53*,5,14,-4
O=C(CSc1nc(-c2ccccc2Cl)ns1)NCc1ccc2c(c1)OCO2,-6,9,-36,63*,-2,2
CCN(CC)P(=O)(Nc1ccc([N+](=O)[O-])cc1)c1c(C)nn(CCC#N)c1NC(=O)c1ccc(Cl)cc1 (stereo unspecified),-2,0,.,3,.,.
CN1CCC(N(C)S(=O)(=O)c2ccc(C(C)(C)C)cc2)CC1,-1,-1,.,3,.,.
